Results filed as inconclusive are left out. Active and inactive are the calls of the source. Unless noted, calls follow the shape of the full dose curve. Residues, ends and D or L forms follow the SMILES beside them. *: point of attachment. Cbz = O=C(OCc1ccccc1)*
How the values were obtained:
[1] = qHTS assay for measurement of the activity of small molecule inhibitors on Zika virus induced Caspase-3 activity in human iPSC derived neural progenitor cells (hNPCs) (AID 1224857; active = well fitted inhibition curve with a large enough effect; also: nearly all actives have a fitted effect of over 65% in size)
Outline: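 Human iPSC-derived neural progenitor cells pretreated 1 hr with compounds, then infected with Zika virus (2 FFU/cell) for 6 hours at 37 C. Caspase-3/7 measured by Caspase-Glo luminescence; % inhibition calculated from induction scaled to uninfected (0%) and infected (100%) wells.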

[2] = qHTS assay for measurement of the activity of small molecule inhibitors on Zika virus induced Caspase-3 activity in human astrocytoma cells (AID 1224859; active = well fitted inhibition curve with a large enough effect)
Outline: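 SNB-19 astrocytoma cells, 250/well, pretreated 1 h with compounds, then Zika virus at 2 FFU/cell for 6 h at 37 C; Caspase-Glo 3/7 luminescence after 30 min; percent inhibition normalised to uninfected and infected controls.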

[3] = Natriuretic polypeptide receptor (hNpr1) antagonism - Pilot counterscreen GloSensor control cell line (AID 1347045); also: series mostly up to about 38 µM
Outline: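 HEK293 cGMP-sensor cells; 2% GloSensor reagent 2 h RT; LOPAC compounds in 1:5 titrations 30-50 min; 50 uM SNP 20 min; luminescence pre-read and post-read.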

[4] = molecular target: Atrial natriuretic peptide receptor 1 (Homo sapiens) (UniProt P16066); assay: Natriuretic polypeptide receptor (hNpr1) antagonism - Pilot screen (AID 1347049);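 also: agonist-evoked cGMP luminescence read 20 min after hNppA addition; series mostly up to about 58 µM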
Outline: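 cGMP-sensor HEK293/hNpr1 cells, 1500/well, plated overnight at 37C. 2% GloSensor reagent, 2 h RT. Compound (23 nL pin transfer) 30 min RT, baseline luminescence pre-read. 0.1 nM hNppA, 20 min RT, post-read.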

[5] = molecular target: Atrial natriuretic peptide receptor 2 (Homo sapiens) (UniProt P20594); assay: Natriuretic polypeptide receptor (hNpr2) antagonism - Pilot subtype selectivity assay (AID 1347050)
Outline: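 Luminescence from a genetically encoded cGMP luciferase biosensor in hNpr2-expressing HEK293 cells is read before and 20 min after adding 1 nM hNppC. Test compounds, in interplate 1:5 titrations, are added 30-50 min ahead of the agonist.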

Measured: Potency

Sequence of Atrial natriuretic peptide receptor 2 (Homo sapiens) (P20594 whole entry, looked up): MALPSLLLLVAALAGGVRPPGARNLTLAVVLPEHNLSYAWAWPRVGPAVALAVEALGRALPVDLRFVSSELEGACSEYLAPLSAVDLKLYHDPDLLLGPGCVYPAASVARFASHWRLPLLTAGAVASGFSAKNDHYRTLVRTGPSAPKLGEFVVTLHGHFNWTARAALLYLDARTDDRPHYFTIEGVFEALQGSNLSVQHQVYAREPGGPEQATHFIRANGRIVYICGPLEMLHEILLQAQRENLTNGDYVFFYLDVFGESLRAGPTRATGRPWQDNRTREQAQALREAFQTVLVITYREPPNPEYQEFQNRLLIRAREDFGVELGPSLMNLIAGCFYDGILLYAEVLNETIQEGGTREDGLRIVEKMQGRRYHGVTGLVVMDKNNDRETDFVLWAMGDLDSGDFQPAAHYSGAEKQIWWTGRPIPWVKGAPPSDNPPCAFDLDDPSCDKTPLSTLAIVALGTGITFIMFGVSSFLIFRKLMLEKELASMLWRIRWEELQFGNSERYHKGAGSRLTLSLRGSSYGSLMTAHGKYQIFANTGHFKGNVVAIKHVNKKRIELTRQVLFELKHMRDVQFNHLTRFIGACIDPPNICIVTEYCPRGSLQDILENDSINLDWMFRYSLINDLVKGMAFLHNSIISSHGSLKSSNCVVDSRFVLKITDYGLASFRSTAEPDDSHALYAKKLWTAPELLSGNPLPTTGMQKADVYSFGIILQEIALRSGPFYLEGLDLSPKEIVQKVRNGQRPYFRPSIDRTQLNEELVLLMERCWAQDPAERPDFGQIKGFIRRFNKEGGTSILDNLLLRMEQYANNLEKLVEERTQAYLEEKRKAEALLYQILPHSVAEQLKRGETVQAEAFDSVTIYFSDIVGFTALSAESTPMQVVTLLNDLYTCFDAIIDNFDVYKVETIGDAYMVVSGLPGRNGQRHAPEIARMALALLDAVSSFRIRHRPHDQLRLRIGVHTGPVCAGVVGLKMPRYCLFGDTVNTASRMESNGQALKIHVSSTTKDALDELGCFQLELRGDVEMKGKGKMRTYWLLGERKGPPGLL
Sequence of Atrial natriuretic peptide receptor 1 (Homo sapiens) (P16066 whole entry, looked up): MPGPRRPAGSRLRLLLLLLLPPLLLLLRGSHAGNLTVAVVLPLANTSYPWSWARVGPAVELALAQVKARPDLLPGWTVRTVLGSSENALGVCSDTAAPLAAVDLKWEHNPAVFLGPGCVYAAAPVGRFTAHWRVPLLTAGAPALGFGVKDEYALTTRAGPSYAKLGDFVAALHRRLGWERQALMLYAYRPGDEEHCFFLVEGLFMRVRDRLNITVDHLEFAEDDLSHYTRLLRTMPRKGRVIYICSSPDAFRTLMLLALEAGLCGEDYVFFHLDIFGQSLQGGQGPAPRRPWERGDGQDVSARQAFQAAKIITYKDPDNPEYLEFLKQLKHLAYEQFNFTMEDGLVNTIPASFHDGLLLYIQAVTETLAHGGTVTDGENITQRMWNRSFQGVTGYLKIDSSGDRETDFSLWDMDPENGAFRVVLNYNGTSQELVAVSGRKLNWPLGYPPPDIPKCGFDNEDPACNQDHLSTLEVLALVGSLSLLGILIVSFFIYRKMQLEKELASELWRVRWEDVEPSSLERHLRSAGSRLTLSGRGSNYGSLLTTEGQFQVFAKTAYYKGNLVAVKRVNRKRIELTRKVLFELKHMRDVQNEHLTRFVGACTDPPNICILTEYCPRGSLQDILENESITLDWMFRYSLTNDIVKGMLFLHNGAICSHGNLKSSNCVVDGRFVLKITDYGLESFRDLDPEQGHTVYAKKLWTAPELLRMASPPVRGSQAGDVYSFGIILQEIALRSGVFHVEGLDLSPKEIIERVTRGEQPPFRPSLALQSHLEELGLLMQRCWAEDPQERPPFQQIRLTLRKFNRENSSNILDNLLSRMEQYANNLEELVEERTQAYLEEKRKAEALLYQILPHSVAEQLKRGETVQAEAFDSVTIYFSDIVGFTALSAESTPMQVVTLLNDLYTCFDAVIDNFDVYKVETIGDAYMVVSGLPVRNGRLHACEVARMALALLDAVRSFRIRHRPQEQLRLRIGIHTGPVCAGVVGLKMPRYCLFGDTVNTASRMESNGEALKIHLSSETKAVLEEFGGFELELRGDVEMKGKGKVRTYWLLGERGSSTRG

Cc1cccc(C(=O)NCN2CCN(c3ccccc3C#N)CC2)c1
inactive: [1] | [2] | [3] | [4] | [5]

CC1CNCCN1S(=O)(=O)c1cccc2cnccc12 (stereo not given)
inactive: [1] | [2] | [3] | [4] | [5]

C/C(=C\c1ccc(C(=O)O)cc1)c1ccc2c(c1)C(C)(C)CCC2(C)C
inactive: [1] | [2] | [3] | [4] | [5]

CC(C)NCC(O)COc1ccc(CC(N)=O)cc1 (stereo not given)
inactive: [1] | [2] | [3] | [4] | [5]

CCCc1c(-c2ccc(O)cc2)nn(-c2ccc(O)cc2)c1-c1ccc(O)cc1
inactive: [1] | [2] | [3] | [4] | [5]

CC(C)(CO)Cc1cc(C(C)(C)C)c(O)c(C(C)(C)C)c1
inactive: [1] | [2] | [3] | [4] | [5]

CC(C)[C@H](NC(=O)OCc1ccccc1)C(=O)N[C@H](C=O)Cc1ccccc1 (Cbz-Val-Phe-aldehyde)
inactive: [1] | [2] | [3] | [4] | [5]

N=C(N)c1ccc(N)cc1
inactive: [1] | [2] | [3] | [4] | [5]

CCCCCCCCCCC(C)(C)C(=O)Nc1c(OC)cc(OC)cc1OC
inactive: [1] | [2] | [3] | [4] | [5]

Nc1ccc(CCNc2ncnc3c2ncn3C2OC(CO)C(O)C2O)cc1 (stereo not given)
inactive: [1] | [2] | [3] | [4] | [5]

CC(C)[C@@H]1CC[C@@H](C)C[C@@H]1P(=O)(c1ccccc1)c1ccccc1
inactive: [1] | [2] | [3] | [4] | [5]
